According to PubChem BioAssay (Tox21):
Records with an inconclusive call do not appear. A call without a number means that no potency is given here. Active and inactive are the calls of the source. Unless noted, calls follow the shape of the dose curve; as a rule, active = well fitted curve in the direction sought with a large enough effect in the repeat runs; inconclusive = weak or mixed curves; inactive = no such curve, though single readings can be large; an effect the other way counts as inactive or inconclusive.

Columns and labels:
[1] = qHTS assay to identify small molecule agonists of the peroxisome proliferator-activated receptor delta (PPARd) signaling pathway - cell viability counter screen (AID 743211); also: nearly all actives have a fitted effect of over 55% in size; also: potency is read from the fitted curve at half-maximal effect
Procedure, shortened: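 Following 5 h plating at 37 C and 5% CO2, PPARd UAS-bla HEK293H cells took up test compounds for 17 h. Viability was quantified by luminescence 30 min after CellTiter-Glo addition at room temperature.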

[2] = qHTS assay to identify small molecule agonists of the farnesoid-X-receptor (FXR) signaling pathway - cell viability counter screen (AID 743218); also: nearly all actives have a fitted effect of over 45% in size; also: potency is read from the fitted curve at half-maximal effect
Procedure, shortened: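 In GeneBLAzer FXR-UAS-bla HEK 293T cells, compounds act for 16 h at 37 C. Cell viability is then scored in the reporter wells by CellTiter-Glo, 30 min at RT, luminescence.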

[3] = qHTS assay to identify small molecule antagonists of the vitamin D receptor (VDR) signaling pathway - cell viability counter screen (AID 743225); also: nearly all actives have a fitted effect of over 50% in size
Procedure, shortened: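 In this counter screen, VDR-bla HEK 293T cells receive test compound plus 3 nM final calcitriol for 16 h at 37C. Room-temperature steps of 2 h with the beta-lactamase substrate, then 30 min with CellTiter-Glo, precede the luminescence read.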

[4] = qHTS assay to identify small molecule agonists of the endoplasmic reticulum stress response signaling pathway (AID 1159516; active = well fitted activation curve with a large enough effect in the signal ratio in the repeat runs, not every such curve was filed as active; the % refers to the signal ratio)
Procedure, shortened: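 ER stress element reporter (bla) in HeLa. 1,500 cells/well, overnight attachment; 5 hr compound; 2 hr RT substrate; dual-emission fluorescence.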

[5] = qHTS assay to identify small molecule agonists of the endoplasmic reticulum stress response signaling pathway - cell viability counter screen (AID 1159517; calls by dose curve; also: nearly all actives have a fitted effect of over 50% in size; also: potency is read from the fitted curve at half-maximal effect)
Procedure, shortened: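 Luminescence readout: CellTiter-Glo, 30 min RT, same wells as the ESRE-bla reporter read. HeLa ESRE-bla, 1,500 cells/well, o/n 37 C; cpd 5 hr 37 C/5% CO2.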

[6] = qHTS assay to identify small molecule antagonists of the retinoid-related orphan receptor gamma (ROR-gamma) signaling pathway - cell viability counter screen (AID 1159520); also: nearly all actives have a fitted effect of over 50% in size; also: potency is read from the fitted curve at half-maximal effect
Procedure, shortened: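 Tet-on ROR gamma CHO cells (1,000/well) were plated 4 hr, given compounds in DMSO for 2 hr at 37 C, then induced with 1 uM final doxycycline for 16 hr. Viability was read as ATP by CellTiter-Glo luminescence after 30 min.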

[7] = qHTS assay to identify small molecule agonists of the AP-1 signaling pathway - cell viability counter screen (AID 1159525; calls by dose curve; also: nearly all actives have a fitted effect of over 55% in size; also: potency is read from the fitted curve at half-maximal effect)
Procedure, shortened: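 ME-180 AP-1-bla, 2500 cells/well, Opti-MEM + 0.5% dialyzed FBS; overnight 37 °C; cpd 15-pt titration, 5 h 37 °C; CellTiter-Glo 30 min RT; luminescence read; normalised to TOAB and DMSO controls.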

[8] = qHTS assay to identify small molecule agonists of the AP-1 signaling pathway (AID 1159526; calls by dose curve)
[9] = molecular target: Retinoic acid receptor RXR-alpha (Homo sapiens) (UniProt P19793); assay: qHTS assay to identify small molecule agonists of the RXR signaling pathway (AID 1159527; calls by dose curve; also: nearly all actives have a fitted effect of over 35% in size)
Procedure, shortened: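 Fluorescence ratio readout (460 vs 530 nm) from GeneBLAzer RXR-alpha HEK 293T cells after 16 hr compound treatment; cells seeded 5 hr beforehand in low-serum, charcoal-stripped medium.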

[10] = qHTS assay to identify small molecule antagonists of the peroxisome proliferator-activated receptor delta (PPARd) signaling pathway - cell viability counter screen (AID 743213); also: nearly all actives have a fitted effect of over 50% in size; also: potency is read from the fitted curve at half-maximal effect
Procedure, shortened: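 Luminescence from CellTiter-Glo, added after the bla read and incubated 30 min at room temperature, gives viability of HEK293H PPARd-bla cells exposed to compounds for 17 h at 37 C with 300 nM L165041.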

[11] = qHTS assay to identify small molecule antagonists of the farnesoid-X-receptor (FXR) signaling pathway - cell viability counter screen (AID 743221; active = well fitted cell-killing curve with a large enough effect in the repeat runs, not every such curve was filed as active; also: nearly all actives have a fitted effect of over 50% in size; also: potency is read from the fitted curve at half-maximal effect)
Procedure, shortened: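 Compound effects on cell number were measured as CellTiter-Glo luminescence in HEK 293T cells expressing FXR-UAS-bla, after 16 h at 37 C with 50 uM CDCA (final).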

[12] = qHTS assay to identify small molecule agonists of the vitamin D receptor (VDR) signaling pathway - cell viability counter screen (AID 743224)
Procedure, shortened: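 VDR-bla cell line, quantitative HTS format; 16 h compound incubation (37C, 5% CO2); ATP-based CellTiter-Glo luminescence measured in the reporter assay wells.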

[13] = molecular target: Nuclear receptor ROR-gamma (Homo sapiens) (UniProt P51449); assay: qHTS assay to identify small molecule antagonists of the retinoid-related orphan receptor gamma (ROR-gamma) signaling pathway (AID 1159521; also: nearly all actives have a fitted effect of over 50% in size; also: potency is read from the fitted curve at half-maximal effect)
Procedure, shortened: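 Screening format: cell-based luciferase reporter in CHO cells with doxycycline-inducible RORγ. Compound pre-exposure lasts 2 h, doxycycline is 1 uM final, induction runs 16 h at 37 C, and ONE-Glo luminescence is read.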

[14] = molecular target: Peroxisome proliferator-activated receptor delta (Homo sapiens) (UniProt Q03181); assay: qHTS assay to identify small molecule antagonists of the peroxisome proliferator-activated receptor delta (PPARd) signaling pathway (AID 743215; active = well fitted inhibition curve with a large enough effect in the signal ratio in the repeat runs, not every such curve was filed as active; the % refers to the signal ratio;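 also: cells stimulated with agonist L165041 at 300 nM final during compound exposure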; also: potency is read from the fitted curve at half-maximal effect)
Procedure, shortened: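 Antagonist-mode beta-lactamase reporter screen: HEK293H cells with UAS-bla under PPARd control, stimulated by 300 nM L165041 (final) alongside test compound for 17 h at 37 C, then FRET fluorescence after 2 h substrate incubation.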

[15] = molecular target: Peroxisome proliferator-activated receptor delta (Homo sapiens) (UniProt Q03181); assay: qHTS assay to identify small molecule agonists of the peroxisome proliferator-activated receptor delta (PPARd) signaling pathway (AID 743212; calls by dose curve)
Procedure, shortened: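 GeneBLAzer PPARd UAS-bla HEK293H cells (beta-lactamase reporter under UAS control), plated and rested 5 h at 37 C, then exposed to compounds in DMSO at 37 C; LiveBLAzer B/G FRET substrate added, 2 h room temperature, fluorescence read.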

[16] = molecular target: Vitamin D3 receptor (Homo sapiens) (UniProt P11473); assay: qHTS assay to identify small molecule antagonists of the vitamin D receptor (VDR) signaling pathway (AID 743223; active = well fitted inhibition curve with a large enough effect in the signal ratio in the repeat runs, not every such curve was filed as active; the % refers to the signal ratio)
Procedure, shortened: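 Beta-lactamase activity in VDR-bla cells is measured by FRET substrate fluorescence (2 h, room temperature) after cells spend 16 h at 37C with test compound and 3 nM final 1alpha,25-dihydroxyvitamin D3.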

[17] = molecular target: Bile acid receptor (Homo sapiens) (UniProt Q96RI1); assay: qHTS assay to identify small molecule antagonists of the farnesoid-X-receptor (FXR) signaling pathway (AID 743217; active = well fitted inhibition curve with a large enough effect in the signal ratio in the repeat runs, not every such curve was filed as active; the % refers to the signal ratio)
Procedure, shortened: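 Beta-lactamase reporter under UAS control in HEK 293T cells; compound exposure 16 h at 37 °C in the presence of chenodeoxycholic acid (50 uM final); signal from B/G FRET substrate after 2 h at room temperature.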

[18] = molecular target: Bile acid receptor (Homo sapiens) (UniProt Q96RI1); assay: qHTS assay to identify small molecule agonists of the farnesoid-X-receptor (FXR) signaling pathway (AID 743220; active = well fitted activation curve with a large enough effect in the signal ratio in the repeat runs, not every such curve was filed as active; the % refers to the signal ratio)
Procedure, shortened: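 Beta-lactamase reporter under UAS control in GeneBLAzer FXR HEK 293T cells (5000/well) measured with LiveBLAzer FRET substrate after 2 h at room temperature. Compound exposure lasted 16 h at 37C.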

[19] = molecular target: Vitamin D3 receptor (Homo sapiens) (UniProt P11473); assay: qHTS assay to identify small molecule agonists of the vitamin D receptor (VDR) signaling pathway (AID 743222; calls by dose curve)
Procedure, shortened: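 Agonist activity measured in VDR-bla reporter cells. Exposure 16 h, 37C, 5% CO2; detection by B/G FRET substrate, 2 h RT.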

Sequence of Peroxisome proliferator-activated receptor delta (Homo sapiens) (Q03181 whole entry, looked up): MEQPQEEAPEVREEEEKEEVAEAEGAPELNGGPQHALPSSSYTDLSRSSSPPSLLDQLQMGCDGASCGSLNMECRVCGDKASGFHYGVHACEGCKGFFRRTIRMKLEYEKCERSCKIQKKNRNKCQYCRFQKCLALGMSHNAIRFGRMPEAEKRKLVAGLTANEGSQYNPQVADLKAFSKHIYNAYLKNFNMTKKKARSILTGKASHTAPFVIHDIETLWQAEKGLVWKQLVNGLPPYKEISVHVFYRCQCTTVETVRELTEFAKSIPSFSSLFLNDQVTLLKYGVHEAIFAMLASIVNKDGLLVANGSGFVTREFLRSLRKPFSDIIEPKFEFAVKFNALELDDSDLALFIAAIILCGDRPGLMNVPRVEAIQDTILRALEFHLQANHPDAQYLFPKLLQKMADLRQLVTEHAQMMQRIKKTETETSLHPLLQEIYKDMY
Sequence of Retinoic acid receptor RXR-alpha (Homo sapiens) (P19793 whole entry, looked up): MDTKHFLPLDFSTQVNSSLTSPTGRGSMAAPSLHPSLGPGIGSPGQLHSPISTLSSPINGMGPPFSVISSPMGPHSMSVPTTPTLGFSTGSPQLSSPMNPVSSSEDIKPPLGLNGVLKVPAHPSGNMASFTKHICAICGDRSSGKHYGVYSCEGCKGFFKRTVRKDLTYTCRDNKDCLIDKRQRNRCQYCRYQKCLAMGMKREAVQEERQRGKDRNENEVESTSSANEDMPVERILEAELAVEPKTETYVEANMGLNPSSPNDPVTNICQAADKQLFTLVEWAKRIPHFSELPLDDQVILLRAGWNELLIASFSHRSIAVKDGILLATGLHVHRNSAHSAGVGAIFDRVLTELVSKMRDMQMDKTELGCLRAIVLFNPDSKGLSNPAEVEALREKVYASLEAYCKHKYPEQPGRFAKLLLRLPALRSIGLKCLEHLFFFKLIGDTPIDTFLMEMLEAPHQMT
Sequence of Bile acid receptor (Homo sapiens) (Q96RI1 whole entry, looked up): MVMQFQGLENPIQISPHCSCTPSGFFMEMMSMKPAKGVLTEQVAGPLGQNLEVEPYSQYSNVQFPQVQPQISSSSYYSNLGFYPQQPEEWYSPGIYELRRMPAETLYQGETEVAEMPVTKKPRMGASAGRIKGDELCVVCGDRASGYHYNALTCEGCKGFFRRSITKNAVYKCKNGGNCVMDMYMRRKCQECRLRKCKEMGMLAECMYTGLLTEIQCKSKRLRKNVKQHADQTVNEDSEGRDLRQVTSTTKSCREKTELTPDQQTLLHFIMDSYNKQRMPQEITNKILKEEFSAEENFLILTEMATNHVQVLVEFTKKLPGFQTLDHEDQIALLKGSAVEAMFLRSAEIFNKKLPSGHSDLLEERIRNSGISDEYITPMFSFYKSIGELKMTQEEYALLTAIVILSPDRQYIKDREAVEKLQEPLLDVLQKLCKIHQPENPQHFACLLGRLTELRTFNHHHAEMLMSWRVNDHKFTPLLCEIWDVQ
Sequence of Vitamin D3 receptor (Homo sapiens) (P11473 whole entry, looked up): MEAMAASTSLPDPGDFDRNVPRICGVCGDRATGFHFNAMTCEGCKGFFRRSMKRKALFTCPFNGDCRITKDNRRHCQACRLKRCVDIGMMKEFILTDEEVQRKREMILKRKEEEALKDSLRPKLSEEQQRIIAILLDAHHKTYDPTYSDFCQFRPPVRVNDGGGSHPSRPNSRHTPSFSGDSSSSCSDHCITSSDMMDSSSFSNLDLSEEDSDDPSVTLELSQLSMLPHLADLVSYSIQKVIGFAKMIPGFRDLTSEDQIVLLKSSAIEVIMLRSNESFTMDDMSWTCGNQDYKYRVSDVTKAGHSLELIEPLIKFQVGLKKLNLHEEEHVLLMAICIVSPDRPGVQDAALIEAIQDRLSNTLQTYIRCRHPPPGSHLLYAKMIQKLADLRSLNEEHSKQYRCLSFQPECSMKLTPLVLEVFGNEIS

SMILES	Potency [1]	Potency [2]	Potency [3]	Potency [4]	Potency [5]	Potency [6]	Potency [7]	Potency [8]	Potency [9]	Potency [10]	Potency [11]	Potency [12]	Potency [13]	Potency [14]	Potency [15]	Potency [16]	Potency [17]	Potency [18]	Potency [19]
O.O.O.O.O.O.O=S(=O)([O-])[O-].[Ni+2]	inactive	inactive	inactive	inactive	inactive	inactive	inactive	inactive	inactive	–	–	–	–	–	–	–	–	–	–
C#CC1(O)CCCCC1	inactive	inactive	–	–	inactive	inactive	inactive	inactive	inactive	inactive	inactive	inactive	inactive	–	–	–	–	–	–
Oc1cccc(Cl)c1Cl	–	inactive	inactive	inactive	inactive	inactive	inactive	–	–	inactive	inactive	inactive	–	inactive	–	–	–	–	–
CCC1(CC)C(=O)N=C(O)NC1=O	inactive	–	inactive	inactive	inactive	inactive	inactive	–	inactive	inactive	inactive	inactive	inactive	inactive	inactive	inactive	–	–	–
CC[N+]1(CC)CCC(OC(=O)C(O)(c2ccccc2)c2ccccc2)C1 (centres undefined)	–	–	inactive	inactive	inactive	inactive	inactive	inactive	inactive	inactive	inactive	inactive	–	–	–	inactive	inactive	inactive	–
COP(=S)(OC)Oc1ccc([N+](=O)[O-])c(C)c1	inactive	inactive	inactive	–	inactive	inactive	inactive	inactive	inactive	–	–	inactive	inactive	inactive	inactive	inactive	–	inactive	–
CCCCCCC[CH2][Sn]([Cl])([Cl])[CH2]CCCCCCC	24.5 µM (active)	–	inactive	inactive	inactive	–	inactive	–	–	–	54.9 µM (active)	–	–	–	–	–	–	inactive	–
CC(=O)C(Cl)C(=O)N(C)C (centres undefined)	inactive	–	inactive	inactive	inactive	–	inactive	inactive	inactive	inactive	inactive	inactive	–	inactive	inactive	inactive	–	–	inactive
ClC1(Cl)C2(Cl)C3(Cl)C4(Cl)C(Cl)(Cl)C5(Cl)C3(Cl)C1(Cl)C5(Cl)C24Cl (centres undefined)	inactive	–	–	inactive	inactive	inactive	inactive	inactive	inactive	inactive	inactive	inactive	–	inactive	inactive	inactive	–	inactive	–
[Cl-].[Cl-].[Sn+2]	–	inactive	–	inactive	inactive	inactive	inactive	inactive	inactive	–	inactive	inactive	–	–	–	–	–	–	–
CCO/N=C(\CC)C1=C(O)CC(c2c(C)cc(C)cc2C)CC1=O (centres undefined)	inactive	–	–	inactive	inactive	–	inactive	inactive	–	–	–	–	inactive	–	–	–	–	inactive	–
CCN1CCC2(CC1)COc1cc3c(cc12)N(C(=O)c1ccc(-c2ccc(-c4nnc(C)o4)cc2C)cc1)CC3	9.01 µM (active)	14.3 µM (active)	–	–	50.7 µM (active)	28.3 µM (active)	45.2 µM (active)	–	–	6.38 µM (active)	45.2 µM (active)	–	2 µM (active)	18 µM (active)	–	–	–	–	–
COc1ccc2c3c1O[C@H]1[C@H](O)CC[C@H]4[C@@H](C2)N(C)CC[C@@]341	inactive	inactive	inactive	inactive	–	inactive	inactive	inactive	inactive	–	inactive	inactive	inactive	inactive	inactive	–	–	–	–
